Reference: PubChem BioAssay
Active and inactive are the calls of the source. Cut-off read from the data, not from the text of the source, unless noted: active = inhibition above about 80%; inactive = the rest.

Columns and labels:
[1] = LFS_MB_P medulloblastoma growth inhibition, cell-based, chromothripsis tumors, cisplatin or BGB combos (AID 1671449); details: LFS_MB_P medulloblastoma cells;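 note: cells exposed for 96 hours; 0% = vehicle DMSO and 100% = killing by high DMSO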
[2] = HDN33 neuroblastoma growth inhibition, cell-based, chromothripsis tumors, cisplatin or BGB combos (AID 1671450); details: HDN33 neuroblastoma cells, stronger effect = higher value;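 note: cells exposed to compound for four days; 0% = vehicle DMSO and 100% = cell killing by high DMSO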
[3] = ICB984 medulloblastoma cell growth inhibition, synergistic combos for chromothripsis tumors, cisplatin or BGB combos (AID 1671451; call rule not given here;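 note: cells exposed for 96 hours before readout; 0% = vehicle DMSO and 100% = killing by high DMSO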); details: ICB984 medulloblastoma cells, drug combinations, stronger effect = higher value
[4] = LFS_MB_1R medulloblastoma cell growth inhibition, synergistic combos for chromothripsis tumors, cisplatin or BGB combos (AID 1671452); details: LFS_MB_1R medulloblastoma cells, stronger effect = higher value;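 note: cells exposed for 96 hours before readout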
[5] = HTB85 osteosarcoma cell growth inhibition, synergistic combos for chromothripsis tumors, BGB or cisplatin IC20 combos (AID 1671453); details: HTB85 osteosarcoma cells, drug combinations, stronger effect = higher value;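 note: cells exposed for 96 hours before readout; 0% = vehicle DMSO and 100% = high DMSO killing control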
[6] = CRL2098 osteosarcoma cell growth inhibition, synergistic combos for chromothripsis tumors, BGB or cisplatin IC20 combos (AID 1671454); details: CRL2098 osteosarcoma cells, drug combinations, stronger effect = higher value;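 note: cells exposed for 96 h before readout; 0% = vehicle DMSO and 100% = killing by high DMSO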
[7] = HD-MB03 medulloblastoma cell growth inhibition, synergistic combos for chromothripsis tumors, BGB or cisplatin IC20 combos (AID 1671455; in the data active = inhibition above about 83%;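 note: 0% = vehicle DMSO and 100% = high DMSO as cytotoxic control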); details: HD-MB03 medulloblastoma cells, stronger effect = higher value
[8] = UWB1.289 ovarian carcinoma cell growth inhibition, synergistic combos for chromothripsis tumors, BGB or cisplatin combos (AID 1671456); details: UWB1.289 ovarian carcinoma cells, stronger effect = higher value;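 note: cells exposed to compound for four days; 0% = vehicle DMSO and 100% = killing by high DMSO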
[9] = LFS_MB_2R medulloblastoma cell growth inhibition, synergistic combos for chromothripsis tumors, cisplatin combos (AID 1671457); details: LFS_MB_2R medulloblastoma cells, stronger effect = higher value;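 note: cells exposed to compound for four days before readout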
[10] = MDA-MB-436 breast carcinoma cell growth inhibition, synergistic combos for chromothripsis tumors, BGB or cisplatin combos (AID 1671458; call rule not given here;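 note: cells exposed for 96 hours; 0% = vehicle DMSO and 100% = killing by high DMSO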); details: MDA-MB-436 breast carcinoma growth inhibition, drug combinations, stronger effect = higher value
[11] = UWB1.289_BRCA1 ovarian cancer growth, cell-based, BGB or cisplatin combinations (AID 1671459); details: UWB1.289 BRCA1 ovarian carcinoma, drug combinations, stronger effect = higher value
[12] = human astrocyte viability loss, single and combined drugs, cytotoxicity control for chromothriptic childhood tumor combination screen, cell-based, BGB or cisplatin IC20 combos (AID 1671460); details: Human astrocytes, drug combinations, stronger effect = higher value;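 note: cells exposed to compounds for 96 hours before viability readout; 0% = vehicle and 100% = killing control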
[13] = growth inhibition of BT084 medulloblastoma cells, cell-based, ICGC_MB145, cisplatin and BGB IC40 combos (AID 1671461); details: drug combinations, stronger effect = higher value;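 note: cells exposed to drugs for 96 hours; 0% = vehicle DMSO and 100% = high DMSO full killing control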
[14] = growth inhibition of RCMB18 medulloblastoma cells, cell-based, cisplatin and BGB IC40 combos (AID 1671462); details: stronger effect = higher value;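 note: cells exposed to compound for four days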
[15] = growth inhibition of CRL1545 osteosarcoma cells, cell-based, cisplatin and BGB IC20 combos (AID 1671464); details: stronger effect = higher value;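 note: cells exposed to compound for 96 hours before readout; 0% = vehicle DMSO and 100% = high DMSO killing control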
[16] = viability rescue of complex I mutant cybrids, primary screen, cell-based, galactose medium, ATP luminescence (AID 1645843;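 active = z-score of at least 1.8 in each of two replicates, scored against plate mean and spread of sample wells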;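 note: positive z means more ATP and so rescue of galactose-driven cybrid death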); details: complex I mutant cybrid cells, 72 h, stronger effect = higher value
[17] = measured here: combination with BGB IC40, at 0.05 µM
[18] = measured here: with BGB IC20 combination, at 0.5 µM
[19] = measured here: with cisplatin IC20 combination, at 0.5 µM
[20] = measured here: combination with cisplatin, at 0.5 µM
[21] = measured here: combination with cisplatin, at 5 µM

Nc1nc(NC2CC2)cc(-c2cccc(Cl)c2Cl)n1
inhibition ([1]; at 0.5 µM, stronger effect = higher value): -24.4% (inactive) | inhibition ([1]; measured here: combination with BGB IC20, at 0.005 µM): 6.42% | inhibition ([1]; measured here: combination with BGB IC40, at 0.005 µM): -13.3% | inhibition [1, 17]: -3.68% | inhibition ([1]; measured here: combination with cisplatin, at 0.5 µM, stronger effect = higher value): -27.2% | inhibition ([1]; measured here: combination with cisplatin, at 5 µM, stronger effect = higher value): -1.92% | inhibition ([2]; BGB combo, at 5 µM): 4.24% | inhibition ([2]; at 0.5 µM): -22.2% (inactive) | inhibition ([2]; cisplatin combo, at 5 µM): -25.5% | inhibition [2, 18]: -14.4% | inhibition [2, 19]: -33.4% | inhibition ([2]; single agent, at 5 µM): 1.5% | inhibition ([3]; BGB IC20 combo, at 0.005 µM): -16.3% | inhibition ([3]; BGB IC40 combo, at 0.005 µM): -42.9% | inhibition ([3]; BGB IC40 combo, at 0.05 µM): -23.9% | inhibition ([3]; at 0.5 µM): -15.4% (inactive) | inhibition ([3]; cisplatin combo, at 0.05 µM): -28.8% | inhibition ([3]; cisplatin combo, at 0.5 µM): -25.9% | inhibition ([3]; cisplatin combo, at 5 µM): -24% | inhibition ([3]; measured here: 5 uM single agent, at 5 µM): -4.67% | inhibition ([4]; at 0.5 µM): -47.5% (inactive) | inhibition [4, 17]: -29.4% | inhibition [4, 20]: -115% | inhibition [4, 21]: -60.1% | inhibition ([5]; at 0.5 µM): -20.9% (inactive) | inhibition ([5]; measured here: with BGB IC20, at 0.5 µM): -3.53% | inhibition ([5]; measured here: with BGB IC20, at 5 µM): -8.44% | inhibition ([5]; measured here: with cisplatin IC20, at 0.5 µM): -38.1% | inhibition ([5]; measured here: with cisplatin IC20, at 5 µM): -21.3% | inhibition ([5]; single agent, at 5 µM): 3.83% | inhibition ([6]; at 0.5 µM): -50% (inactive) | inhibition ([6]; measured here: combination with BGB at IC20, at 0.5 µM): -42.1% | inhibition ([6]; measured here: combination with cisplatin at IC20, at 0.5 µM): -36.5% | inhibition ([7]; at 0.5 µM): -12.4% (inactive) | inhibition ([7]; measured here: combo with BGB at IC20, at 0.5 µM): -17% | inhibition ([7]; measured here: combo with cisplatin at IC20, at 0.5 µM): -8.02% | inhibition ([8]; at 0.5 µM): -15.7% (inactive) | inhibition ([8]; measured here: inhibition with BGB combination, at 0.05 µM): -10.8% | inhibition ([8]; measured here: inhibition with cisplatin combination, at 0.05 µM): -19.7% | inhibition ([9]; at 0.5 µM): -12.8% (inactive) | inhibition [9, 20]: -18% | inhibition [9, 21]: 18.1% | inhibition ([10]; at 0.5 µM): -5.02% (inactive) | inhibition ([10]; measured here: BGB combination, at 0.5 µM): -1.67% | inhibition ([10]; measured here: BGB combination, at 5 µM): 10.3% | inhibition ([10]; measured here: cisplatin combination, at 0.5 µM): -5.74% | inhibition ([10]; measured here: cisplatin combination, at 5 µM): 15.8% | inhibition ([11]; BGB combination, concentration series, at 5 µM): 9.28% | inhibition ([11]; at 0.5 µM): -9.72% (inactive) | inhibition ([11]; cisplatin combination, concentration series, at 5 µM): 10.7% | inhibition ([12]; at 0.5 µM): -2.78% (inactive) | inhibition ([12]; measured here: combo with BGB IC20, at 0.5 µM): -4.24% | inhibition ([12]; measured here: combo with cisplatin IC20, at 0.5 µM): 6.45% | inhibition ([13]; at 0.5 µM): -9.21% (inactive) | inhibition ([13]; cisplatin combination, at 0.5 µM): -6.21% | inhibition ([13]; cisplatin combination, at 5 µM): -20.8% | inhibition ([13]; measured here: BGB IC40 combination 0.05 uM, at 0.05 µM): -10.7% | inhibition ([13]; single agent, at 5 µM): -6.16% | inhibition ([14]; at 0.5 µM): -8.4% (inactive) | inhibition ([14]; cisplatin combo, at 5 µM): -0.639% | inhibition ([14]; measured here: BGB IC40 combination, at 0.05 µM): -3.5% | inhibition [14, 20]: -22.4% | inhibition ([14]; single agent, at 5 µM): -28.4% | inhibition ([15]; at 0.5 µM): -36.8% (inactive) | inhibition [15, 18]: -16.7% | inhibition [15, 19]: -46.8% | inhibition ([15]; single agent, at 0.05 µM): -25% | inhibition ([15]; single agent, at 5 µM): -32.6%

Fc1cccc(-c2ccc(N3CCC(NC4CCNCC4)CC3)cc2)c1
z-score [16]: -1.3 (inactive)

Cc1ccc(CC(=O)Nc2ccnn2C2CCCCC2)cc1F
z-score [16]: 0.325 (inactive)

Cc1nsc(NC(=O)N2CCCN(c3ccc(F)cc3)CC2)n1
z-score [16]: -0.27 (inactive)
